# Source: PubChem BioAssay (NCI)
# Values joined by “and” are separate entries in the source; they are usually repeats but may differ in a detail not shown here. Equal entries are not always repeated. The panel holds about 83,000 compounds, 20% with a hit somewhere; the sample as a whole holds those more often.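 Method: cells in 96-well plates; compound added at one concentration; 48 h incubation; percent growth measured; values under 10 scored active.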 Unmarked numbers belong to inactive results. Active and inactive are the calls of the source.
# System: MDA-MB-468 breast
# Test: NCI-60 one-dose screen, 48 h (100 = growth as untreated, 0 = no growth, -100 = all killed)
# Details: 10 µM unless noted
row,Structure (SMILES),growth
1,CCN(CC)CCNC(=O)c1ccc(NCN2C(=O)NC(c3ccccc3)(c3ccccc3)C2=O)cc1,101% and 111%
2,COc1cc(C2CC(=O)Nc3c2c(C)nn3-c2nc3ccccc3[nH]2)cc2c1OCC(=O)N2 (stereo unspecified),57.1%
3,Nc1nc(-c2cccc(Br)c2)cc(-c2cc3ccccc3oc2=O)n1,91.8%
4,COc1ccc(NC(=O)C2c3ccccc3C(=O)N(CC(C)C)C2c2cccs2)cc1 (stereo unspecified),82.3%
5,Cc1nn(-c2ccccc2)cc1/C=C1\SC(N2CCCCC2)=NC1=O,96.3%
6,CS(=O)(=O)Nc1cc(-c2ccc3ncc(C#N)c(NCc4ccccc4F)c3c2)cnc1Cl,-16.8% (active)
7,COc1cc(C2CC(c3cccc(Nc4ccncc4)c3)=NN2C(C)=O)cc(OC)c1OC (stereo unspecified),86.6%
8,Cc1ccc(/C=C2/C(=O)N(C)c3ccc(S(=O)(=O)Nc4ccc(C(C)(C)C)cc4)cc32)s1,63.1%
9,C=CC1(C)C(O[Si](C)(C)C(C)(C)C)CC2C3OC(=O)NC31c1cccc3c1[C@H](C(=O)N3C)C2(C)C (stereo partly specified),31.3%
10,O=C1[C@@H]2Cc3c([nH]c4ccccc34)[C@H](c3c(Cl)cccc3Cl)N2C(=O)CN1C1CCN(Cc2c(F)cccc2F)CC1,102%
11,Cc1c(-c2cnc3ccc(Cl)cc3c2C(=O)O)nnn1-c1ccc(Cl)cc1,110%
12,CCCCCCCC(C)NCCO (stereo unspecified),104%
13,CC1(O)CCCCCC1,100%
14,CN(O)c1nc(N(C)O)nc(N2CCOCC2)n1,-6.58% (active)
15,Cc1cc2nc3c4cc(N)ccc4n(CCN(C)C)c3nc2cc1C,-5.6% (active)
16,CCS(=O)(=O)CCCl,101%
17,c1ccc2c(c1)CCN(NCCN1CCCC1)C2,109%
18,COc1ccc2nc(NC(=O)Nc3c(F)cccc3F)sc2c1,96.1%
19,CNC(=O)c1cccnc1,106%
20,C=C1C(=O)O[C@H]2[C@H]1CC/C(COC(=O)c1cc3ccccc3s1)=C\CC[C@@]1(C)O[C@@H]21,-48.4% (active)
21,Clc1ccc2[nH]cc(-c3nn4cc(-c5cccnc5)nc4s3)c2c1,98.1%

row,Structure (SMILES),growth
1,O=C1CC2c3cc(-c4cc5ccccc5o4)ccc3CCN2C(=O)N1c1ccccc1 (stereo unspecified),88.4%
2,C[C@]12CC[C@@H]3c4ccc(OS(=O)(=O)O)cc4CC[C@H]3[C@@H]1CC[C@@H]2NS(=O)(=O)c1ccc(-c2ccccc2)cc1,76.8%
3,O=C1c2cccc3cccc(c23)C(=O)N1Nc1nc(N2CCOCC2)nc(N2CCN(c3ccccc3)CC2)n1,-15.8% (active)
4,CCCCCCCCCCCC(=O)NCCCN(C)C,111%
5,CNc1ncc2cc(-c3ccc(-c4ncccc4F)cc3Cl)c(=O)n(CC3OCC(N)CO3)c2n1 (stereo unspecified),34.5%
6,COc1ccc2c(c1)N(CCO)C1=C(C(=O)OC1)C2c1cc(OC)c(OC)c(OC)c1 (stereo unspecified),3.62% (active)
7,Cn1c(=O)n(C)c2cc(CNCCNc3ccnc4cc(Cl)ccc34)ccc21,59.4%
8,CCCCOCc1cc(CN2CCN(C)CC2)c(O)c2ncccc12,46.1%
9,Cc1cc(Nc2nc(-c3ccncc3)nc3ccccc23)n[nH]1,84.2%
10,COc1ccc(C(c2ccc(OCCN(C)C)cc2)c2cc3ccccc3c3ccccc23)cc1 (stereo unspecified),2.65% (active)
11,COc1ccc(C2=C(CN)C(O)NC(=NCC(=O)c3ccc4ccccc4c3)N2)cc1 (stereo unspecified),118%
12,CCCCCCC12CCC(=O)N1CCc1cncn12 (stereo unspecified),85%
13,COC(=O)CCCCC1=CCC2C(=O)C=C(O)C2C1 (stereo unspecified),100%
14,CC(=O)Nc1ccc(/C=C/C(=O)c2ccccc2)cc1,52%
15,COc1ccc2c(c1)[nH]c(=O)c1c3cccnc3cn21,6.19% (active)
16,COc1cc(NC(=O)NCc2ccco2)ccc1-c1ccc(NC(=O)NCc2ccco2)cc1OC,16.8%
17,C#CC#CC#CC#CC#CC#CC#CC#CC[C@@H]1OC[C@H](COC(=O)O[C@@H](C(=O)O[C@H]2C[C@@]3(O)[C@@H](OC(=O)c4ccccc4)[C@@H]4[C@]5(OC(C)=O)CO[C@@H]5C[C@H](O)[C@@]4(C)C(=O)[C@H](OC(C)=O)C(=C2C)C3(C)C)[C@@H](NC(=O)c2ccccc2)c2ccccc2)O1,-8.1% (active)
18,O=C1CC(SC(=S)C2CCCC2=O)C(=O)N1 (stereo unspecified),106%
19,N#C/C(=C\c1ccc(F)cc1)n1nc2cccc(F)c2n1,21.6%
20,O=C(Nc1ccc(Br)cc1)Nc1nc2ccc([N+](=O)[O-])cc2s1,-29% (active)
21,COS(=O)(=O)CCN(CCOS(C)(=O)=O)S(C)(=O)=O,104%

row,Structure (SMILES),growth
1,COc1ccc(C/C(C)=C(\c2ccc(O)cc2)c2ccc(OCCN3CCCCC3)cc2)cc1,70.2%
2,O=C(Nc1nc2ccc(C(=O)N3CCN(/C=C/c4ccccc4)CC3)cc2s1)c1ccc(NCCc2ccccc2)c([N+](=O)[O-])c1,22.6%
3,Cc1ccc(-c2nc(SCc3nc4cc(Cl)c(Cl)cc4[nH]3)[nH]c(=O)c2C#N)cc1,116%
4,N#CCCCCCCCCCCC#N,112%
5,O=[N+]([O-])c1ccccc1Nc1ccc2ccccc2c1,80.4%
6,O=C(Nc1ccccc1)NS(=O)(=O)c1c[nH]c(=S)[nH]c1=O,112%
7,CN1CCN(CC(=O)Nc2cccc(-n3cc(-c4ccncc4)c(-c4ccc(Cl)c(O)c4)n3)c2)CC1,10.7%
8,C=C(CO)[C@@H]1CC[C@]2(COC3CCCCO3)CC[C@]3(C)[C@H](CC[C@@H]4[C@@]5(C)C=C(C=O)C(=O)C(C)(C)[C@@H]5CC[C@]43C)[C@@H]12 (stereo partly specified),-75.4% (active)
9,COc1cccc2c1C(=O)c1c(O)c3c(c(O)c1C2=O)C[C@@](O)(C(=O)CO)C[C@@H]3OC1C[C@H](N)[C@H](O)[C@H](C)O1 (stereo partly specified),-68.8% (active)
10,O=C(NN1C(=O)CSC1c1ccc(Cl)cc1)c1cccnc1 (stereo unspecified),115%
11,O=C(O)CN1C(=O)C=CC1=O,104%
12,OCC1OC(n2ccc3c2ncn2ncnc32)C(O)C1O (stereo unspecified),-5.09% (active)
13,C=C(C)[C@@H]1CC[C@]2(C(=O)N3CCN(C)CC3)CC[C@]3(C)[C@H](CC[C@@H]4[C@@]5(C)C/C(=C/c6ccco6)C(=O)C(C)(C)[C@@H]5CC[C@]43C)[C@@H]12,64.6%
14,COC(=O)[C@@H](NC(=O)[C@@H](OC)[C@@H]1Cc2cc3cc(OC4CC(OC5CC(O)C(O)C(C)O5)C(O)C(C)O4)c(C)c(O)c3c(O)c2C(=O)[C@H]1OC1CC(OC2CC(OC3CC(C)(O)C(O)C(C)O3)C(O)C(C)O2)C(O)C(C)O1)C(C)C (stereo partly specified),-3.89% (active)
15,Oc1ccccc1/C=N/N=C/c1c(O)ccc2ccccc12,83.4%
16,Cn1cc(-c2csc(-c3c[nH]c4ncccc34)n2)c2cc(Br)cnc21,15.4%
17,Cc1cc(N2CCOCC2)nc(N[C@@H]2CCC[C@H](Nc3ccnc4cc(Cl)ccc34)C2)n1,-6.14% (active)
18,CN(C)C(=S)SCN1C(=O)c2ccc([N+](=O)[O-])cc2S1(=O)=O,88.4%
19,CCNCCNc1cc(-c2ccc(Cl)cc2)c(C#N)c2nc3ccccc3n12,-45.3% (active)
20,Nc1cc2c(cc1Cl)-c1ccc([N+](=O)[O-])cc1/C2=N\O,77.7%
21,O=C(c1cnn2c1NC(c1ccc(F)cc1)C2)N1CCCCC1 (stereo unspecified),107%

row,Structure (SMILES),growth
1,COc1cc2ncnc(Nc3ccc(C(=O)/C=C/c4ccc(C(F)(F)F)cc4F)cc3)c2cc1OC,107%
2,O=C(C[C@@H](C(=O)NCc1cccc(C(F)(F)F)c1)N1C(=O)[C@@H](N2C(=O)OC[C@@H]2c2ccccc2)[C@H]1/C=C/c1ccccc1)NC1CCN(Cc2ccccc2)CC1,-1.25% (active)
3,CC(=O)Oc1ccccc1C(=O)Nc1ccc(C(=O)/C=C/c2ccncc2)cc1,4.04% (active)
4,NNC(=O)Oc1c(Cl)cc(Cl)cc1[N+](=O)[O-],112%
5,Cc1c2ccccc2nc2c1ccc1cccnc12,89.8%
6,NCCSC(C[N+](=O)[O-])c1ccccc1Cl (stereo unspecified),10.2%
7,Cc1c(N)ccc(-c2ccc(N)c(C)c2S(=O)(=O)O)c1S(=O)(=O)O,115%
8,N#Cc1c(-c2ccc(Cl)cc2)nc(NN=Cc2cccc(Cl)c2)nc1N1CCOCC1,85.1%
9,CCCCCCCCCCCCCCCCCCOc1ccccc1CC(=O)NCC[N+]1(C)CCCC1,3.53% (active)
10,Cc1ccc(-c2c3c(N)nc(-c4cccnc4)nc3nc3c2c(C)nn3-c2ccccc2)cc1,74.6%
11,O=S(=O)(O)c1ccc(Cl)cc1,105%
12,CCN(CC)c1ccc(/C=N/NC(=O)C[N+](C)(C)C)cc1,112%
13,O=C1c2ccccc2Cc2cccc(Cl)c21,92.7%
14,CNC(=O)c1cc(Oc2ccc3nc(Nc4cc(Cl)cc(Cl)c4)ccc3c2)ccn1,54.1%
15,COc1cc(-c2[nH]ncc2Nc2ccc(Cl)cc2)cc(OC)c1OC,55.7%
16,CCOC(=O)Nc1cccc(-n2cnc3cc(-c4ccc(O)cc4)ccc32)c1,20.4%
17,Cc1[nH]c(C(=O)Nc2ccc(C(=O)N3CCN(c4cc5c(cc4F)c(=O)c(C(=O)O)cn5C4CC4)CC3)cc2OC(C)C)c(Cl)c1Cl,85.9%
18,O=CC(OC(=O)c1ccccc1)C(OC(=O)c1ccccc1)C(COC(c1ccccc1)(c1ccccc1)c1ccccc1)OC(=O)c1ccccc1 (stereo unspecified),74.6%
